Active and inactive are the calls of the source.
What was measured:
[1] = tested on: Plasmodium falciparum Sir2 (PF13_0152, Sir2A); experiment: pfSir2 binders on small-molecule microarrays, primary screen, biochemical, small-molecule microarray, 635 nm fluorescence (AID 1098); settings: small-molecule microarray binding, fluorescence 635 nm; higher = more signal;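 note: score merges spot fluorescence intensity with its signal-to-noise ratio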
[2] = small-molecule microarray binders of probe aDKK1, primary screen, biochemical, biotinylated probe, 635/667 nm fluorescence (AID 1099); settings: higher = more signal;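 note: score merges 667nm spot fluorescence with signal to noise across triplicate slides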
[3] = small-molecule microarray binders of probe aCHRDL2, primary screen, biochemical, biotinylated probe, 635/667 nm fluorescence (AID 1100); settings: higher = more signal
[4] = splicing luciferase reporter signal modulators, primary screen, spliceosome inhibition project, cell-based, HEK293, splice +/- reporter (AID 1101); settings: luminescence, 24 h, higher = more signal, called active from +8 up or from −8 down;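 note: HEK293 cells carrying a splicing-competent luciferase reporter gene; test concentration not given here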
[5] = biological target: Fibroblast growth factor 10 (Homo sapiens) (UniProt O15520); experiment: FGF10 binders on small-molecule microarrays, primary screen, biochemical, small-molecule microarray, 635 nm fluorescence (AID 1102); settings: FGF10 binding, fluorescence 635 nm, higher = more signal
Chain of Fibroblast growth factor 10 (Homo sapiens) (O15520 whole entry, looked up): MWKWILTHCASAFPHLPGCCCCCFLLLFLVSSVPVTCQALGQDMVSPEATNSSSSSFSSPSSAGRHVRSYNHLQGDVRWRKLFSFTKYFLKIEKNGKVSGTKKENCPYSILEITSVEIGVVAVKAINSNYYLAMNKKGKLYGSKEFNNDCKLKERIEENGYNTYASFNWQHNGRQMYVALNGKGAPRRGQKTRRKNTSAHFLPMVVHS

[6] = tested on: glycogen synthase kinase-3 (GSK3A per assay name; protocol says GSK3B); experiment: GSK3 binders on small-molecule microarrays, primary screen, biochemical, small-molecule microarray, 635 nm fluorescence, GSK3A (AID 1103); settings: small-molecule microarray binding, fluorescence 635 nm; higher = more signal; note: the record names both GSK3A and GSK3B
[7] = biological target: Epidermal growth factor receptor (Homo sapiens) (UniProt P00533); experiment: EGFR binders on small-molecule microarrays, primary screen, biochemical, small-molecule microarray, 635 nm fluorescence (AID 1104); settings: EGFR binding, higher = more signal;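 note: score merges 667 nm emission intensity with spot signal to noise over triplicate slides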
Chain of Epidermal growth factor receptor (Homo sapiens) (P00533 whole entry, looked up): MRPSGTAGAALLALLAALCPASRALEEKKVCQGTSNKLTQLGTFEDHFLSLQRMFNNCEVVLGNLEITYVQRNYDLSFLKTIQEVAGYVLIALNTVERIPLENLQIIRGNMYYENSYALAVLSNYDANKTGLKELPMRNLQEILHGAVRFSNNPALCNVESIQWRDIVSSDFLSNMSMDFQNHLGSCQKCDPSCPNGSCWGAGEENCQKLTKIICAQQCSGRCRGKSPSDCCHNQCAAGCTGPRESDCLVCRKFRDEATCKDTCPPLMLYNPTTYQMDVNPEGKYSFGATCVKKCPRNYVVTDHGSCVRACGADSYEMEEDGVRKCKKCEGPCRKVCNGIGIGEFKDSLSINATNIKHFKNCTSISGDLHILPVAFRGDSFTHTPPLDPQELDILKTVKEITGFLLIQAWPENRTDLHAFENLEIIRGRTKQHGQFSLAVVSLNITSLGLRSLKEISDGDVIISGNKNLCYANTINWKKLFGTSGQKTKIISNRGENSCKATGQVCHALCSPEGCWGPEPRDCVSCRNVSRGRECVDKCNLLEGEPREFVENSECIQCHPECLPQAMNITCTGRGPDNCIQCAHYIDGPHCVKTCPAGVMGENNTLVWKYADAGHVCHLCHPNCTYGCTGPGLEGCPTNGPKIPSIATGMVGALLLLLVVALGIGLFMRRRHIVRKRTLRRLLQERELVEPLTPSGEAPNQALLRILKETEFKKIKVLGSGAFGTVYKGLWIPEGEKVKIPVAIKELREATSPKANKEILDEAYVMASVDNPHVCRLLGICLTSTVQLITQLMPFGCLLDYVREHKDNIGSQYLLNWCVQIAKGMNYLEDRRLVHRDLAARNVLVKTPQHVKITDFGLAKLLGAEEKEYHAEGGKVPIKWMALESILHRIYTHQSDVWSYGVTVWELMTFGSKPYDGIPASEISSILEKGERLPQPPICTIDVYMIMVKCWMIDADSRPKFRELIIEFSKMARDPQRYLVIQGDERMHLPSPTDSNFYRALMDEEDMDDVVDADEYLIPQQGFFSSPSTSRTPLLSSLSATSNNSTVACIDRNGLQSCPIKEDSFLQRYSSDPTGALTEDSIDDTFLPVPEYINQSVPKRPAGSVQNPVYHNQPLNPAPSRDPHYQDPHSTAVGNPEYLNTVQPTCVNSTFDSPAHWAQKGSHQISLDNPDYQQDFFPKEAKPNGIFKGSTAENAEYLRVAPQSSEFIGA

[8] = biological target: Follistatin-related protein 3 (Homo sapiens) (UniProt O95633); experiment: FSTL3 binders on small-molecule microarrays, primary screen, biochemical, small-molecule microarray, 635 nm fluorescence (AID 1105); settings: FSTL3 binding, higher = more signal;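 note: score merges emission near 667 nm and signal to noise per printed spot across three slides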
Chain of Follistatin-related protein 3 (Homo sapiens) (O95633 whole entry, looked up): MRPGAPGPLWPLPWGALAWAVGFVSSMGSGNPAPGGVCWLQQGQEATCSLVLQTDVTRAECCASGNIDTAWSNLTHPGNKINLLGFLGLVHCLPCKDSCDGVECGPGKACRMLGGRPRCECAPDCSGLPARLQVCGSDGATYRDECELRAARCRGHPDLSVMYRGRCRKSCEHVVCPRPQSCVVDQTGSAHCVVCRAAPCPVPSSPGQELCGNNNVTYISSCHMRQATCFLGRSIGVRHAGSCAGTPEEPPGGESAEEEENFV

[9] = biological target: Dickkopf-related protein 1 (Homo sapiens) (UniProt O94907); experiment: DKK1 binders on small-molecule microarrays, primary screen, biochemical, small-molecule microarray, 635 nm fluorescence scan (AID 1106); settings: DKK1 binding, higher = more signal;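 note: score merges emission near 667 nm with signal to noise over three replicate slides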
Chain of Dickkopf-related protein 1 (Homo sapiens) (O94907 whole entry, looked up): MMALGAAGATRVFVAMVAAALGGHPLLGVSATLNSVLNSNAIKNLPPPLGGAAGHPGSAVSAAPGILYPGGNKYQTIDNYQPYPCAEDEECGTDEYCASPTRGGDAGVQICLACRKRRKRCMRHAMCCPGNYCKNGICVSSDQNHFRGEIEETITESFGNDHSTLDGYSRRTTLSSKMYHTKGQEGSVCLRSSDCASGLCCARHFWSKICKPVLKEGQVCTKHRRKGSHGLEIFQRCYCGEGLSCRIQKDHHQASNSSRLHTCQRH

[10] = tested on: Inhibin beta A chain (activin A); experiment: INHBA (activin A) binders on microarrays, primary screen, biochemical, small-molecule microarray, 635 nm fluorescence scan (AID 1107); settings: small-molecule microarray binding, higher = more signal;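 note: mouse activin A protein probed at 4.33 µg/mL on printed slides; score merges bound-protein fluorescence near 667 nm with spot signal-to-noise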
[11] = tested on: Human papillomavirus type 1a protein E7 (residues 44-93); experiment: HPV1a E7 fragment binders on microarrays, primary screen, biochemical, small-molecule microarray, residues 44-93, 635 nm fluorescence (AID 1108); settings: small-molecule microarray binding, fluorescence 635 nm; higher = more signal;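 note: E7 fragment applied at 1 µg/mL in TBST for 1 h at 4 C; score combines spot fluorescence with its signal to noise ratio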
[12] = modulators of HCV replicon luciferase signal, primary screen, HCV replication inhibitor project, Huh7 cells, luciferase reporter (AID 1109); settings: 48 h, higher = more signal;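 note: huh7 hepatoma cells harbouring a luciferase neomycin HCV replicon reporter; luciferase luminescence as measure of HCV replicon replication; test concentration not given here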
[13] = biological target: Left-right determination factor 2 (Homo sapiens) (UniProt O00292); experiment: LEFTY2 binders on small-molecule microarrays, primary screen, biochemical, small-molecule microarray, 635 nm fluorescence scan (AID 1110); settings: LEFTY2 binding, higher = more signal
Chain of Left-right determination factor 2 (Homo sapiens) (O00292 whole entry, looked up): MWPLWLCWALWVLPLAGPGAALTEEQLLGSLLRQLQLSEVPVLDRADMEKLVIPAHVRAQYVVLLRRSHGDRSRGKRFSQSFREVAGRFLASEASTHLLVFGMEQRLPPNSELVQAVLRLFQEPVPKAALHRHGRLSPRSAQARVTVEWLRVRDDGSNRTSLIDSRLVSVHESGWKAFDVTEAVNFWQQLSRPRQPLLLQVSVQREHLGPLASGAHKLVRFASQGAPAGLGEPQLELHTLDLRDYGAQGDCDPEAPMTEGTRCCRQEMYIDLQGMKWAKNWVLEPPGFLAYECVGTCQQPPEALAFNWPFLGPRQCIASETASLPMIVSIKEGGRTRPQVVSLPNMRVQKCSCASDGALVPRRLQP

[14] = biological target: Calmodulin-1 (Homo sapiens) (UniProt P0DP23); experiment: CALM1 binders on microarrays, EGTA buffer, profiling panel, biochemical, small-molecule microarray, Cy5-labelled CALM1 (AID 1111); settings: Cy5-CALM1 binding fluorescence, higher = more signal;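 note: labelled calmodulin applied in Tris saline Tween buffer holding calcium plus EGTA and DTT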
[15] = biological target: Calmodulin-1 (Homo sapiens) (UniProt P0DP23); experiment: calcium-bound CALM1 binders on microarrays, profiling panel, artefact control for SMM control-protein annotation, biochemical, small-molecule microarray, Cy5-labelled CALM1, plus calcium (AID 1112); settings: Cy5-CALM1 binding fluorescence, higher = more signal;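 note: score merges spot fluorescence with signal to noise from triplicate slides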
[16] = small-molecule microarray binders of probe aWnt5a, primary screen, biochemical, biotinylated probe, 635/667 nm fluorescence (AID 1113); settings: higher = more signal;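 note: score merges 667 nm fluorescence intensity with signal-to-noise per printed feature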
[17] = small-molecule microarray binders of probe aShh, primary screen, biochemical, biotinylated probe, 635/667 nm fluorescence (AID 1114); settings: higher = more signal;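 note: probe is biotin-labelled aShh protein from a stem cell growth factor screen; measures binding of labelled protein to compounds printed on the slide; score merges feature fluorescence at 667 nm with signal-to-noise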
[18] = small-molecule microarray binders of probe aNog, primary screen, biochemical, biotinylated probe, 635/667 nm fluorescence (AID 1115); settings: higher = more signal;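 note: probe is biotinylated aNog protein used at 0.15 µg/mL for 1 h at 4 C; z-score combines 667 nm fluorescence of each spot with its signal to noise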
[19] = biological target: Torsin-1A-interacting protein 1 (Homo sapiens) (UniProt Q5JTV8); experiment: LAP1 binders from COS7 cell lysate, primary screen, small-molecule microarray, 635/667 nm fluorescence (AID 1116); settings: COS7-hLAP1 lysate binding, 635 nm fluorescence, higher = more signal
Chain of Torsin-1A-interacting protein 1 (Homo sapiens) (Q5JTV8 whole entry, looked up): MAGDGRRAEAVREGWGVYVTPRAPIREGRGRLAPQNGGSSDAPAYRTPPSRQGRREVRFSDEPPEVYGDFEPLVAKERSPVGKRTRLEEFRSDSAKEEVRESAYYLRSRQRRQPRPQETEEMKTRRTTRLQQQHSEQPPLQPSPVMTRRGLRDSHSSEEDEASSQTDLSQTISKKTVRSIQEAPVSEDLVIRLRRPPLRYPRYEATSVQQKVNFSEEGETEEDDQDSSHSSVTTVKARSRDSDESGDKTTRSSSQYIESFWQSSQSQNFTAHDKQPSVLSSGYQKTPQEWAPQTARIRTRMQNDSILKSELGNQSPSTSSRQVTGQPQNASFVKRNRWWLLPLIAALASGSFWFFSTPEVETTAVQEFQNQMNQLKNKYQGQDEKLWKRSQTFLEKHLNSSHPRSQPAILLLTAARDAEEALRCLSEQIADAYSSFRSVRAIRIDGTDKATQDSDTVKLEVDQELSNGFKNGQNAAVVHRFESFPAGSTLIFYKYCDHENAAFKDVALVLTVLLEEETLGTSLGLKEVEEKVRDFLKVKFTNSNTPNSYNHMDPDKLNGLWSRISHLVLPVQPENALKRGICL

[20] = biological target: Alpha-bungarotoxin (Bungarus multicinctus) (UniProt P60615); experiment: alpha-bungarotoxin binders on microarray, profiling panel, artefact control for SMM control protein annotation, biochemical, small-molecule microarray, Alexa647 label, 635/667 nm fluorescence (AID 1117); settings: alpha-BTX-A647 binding fluorescence, higher = more signal
Chain of Alpha-bungarotoxin (Bungarus multicinctus) (P60615 whole entry, looked up): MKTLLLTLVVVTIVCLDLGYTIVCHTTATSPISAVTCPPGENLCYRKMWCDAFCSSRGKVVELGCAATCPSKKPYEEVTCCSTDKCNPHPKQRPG

SMILES	composite z-score [1]	composite z-score [2]	composite z-score [3]	z-score [4]	composite z-score [5]	composite z-score [6]	composite z-score [7]	composite z-score [8]	composite z-score [9]	composite z-score [10]	composite z-score [11]	z-score [12]	composite z-score [13]	composite z-score [14]	composite z-score [15]	composite z-score [16]	composite z-score [17]	composite z-score [18]	composite z-score [19]	composite z-score [20]
CC(C)=CCCC(C)=CCON=C1C[C@@H](O)[C@@H](O)[C@@H]2[C@@H]3C(=O)N(C(C)(C)C)C(=O)[C@@H]3CC[C@H]12	0.0059	0.0507	-0.396	0.129 (inactive)	0.396	0.563	0.512	0.392	0.432	-0.159	0.356	0.217	0.61	-0.327	-0.889	-0.118	-0.153	-0.0446	0.452	0.135
COc1ccc(C#C[C@@H]2C=C[C@H](OC(C)=O)[C@@H](COC(C)=O)O2)cc1	0.647	-0.174	-0.289	-0.613 (inactive)	0.465	0.185	0.586	0.842	0.476	1.18	0.318	-2.21	0.591	-0.268	-0.534	-0.2	-0.0471	-0.208	0.257	0.193
CO[C@H]1COC(=O)[C@@H](C)COC(=O)[C@H](COCc2ccccc2)NC(=O)CC=C[C@H]1C	0.641	-0.492	-0.828	0.104 (inactive)	0.121	-0.523	0.039	0.678	0.705	2.01	-1.39	-0.292	1.23	-3.3	-3.53	-0.247	0.0062	0.0139	-0.526	-0.445
CCOC(=O)[C@H](CC(C)C)NC(=O)CCC1CC(OC(=O)NCc2cccc3ccccc23)CC2(CCCC(COC(=O)NCCC(C)C)O2)O1 (stereo not given in full)	1.49	-0.203	-0.196	-2.95 (inactive)	0.335	-0.229	0.59	0.728	0.418	0.203	0.15	0.502	0.443	0.18	-0.703	-0.0529	-0.182	-0.32	0.165	0.503
CC(C)CON=C1C[C@@H](O)[C@@H](O)[C@@H]2[C@@H]3C(=O)N(C4CCCCC4)C(=O)[C@@H]3CC[C@@H]12	1.17	-0.22	-0.198	0.353 (inactive)	-0.0852	-0.925	-0.305	-0.504	-0.607	-0.164	-0.991	-1.6	0.0528	-0.333	-0.558	-0.178	-0.279	-0.417	0.136	0.673
CC(=O)OC[C@H]1O[C@H](C#Cc2ccccc2)C=C[C@@H]1OC(C)=O	1.27	-0.0406	-0.219	-1.92 (inactive)	0.338	0.163	0.0278	0.59	0.57	0.58	-0.234	-2.92	0.711	-0.376	-0.449	-0.119	-0.124	0.115	0.288	-0.686
CCOC(=O)[C@H](CC(C)C)NC(=O)CCC1CC(OC(=O)NCCc2ccc(F)cc2)CC2(CCCC(COC(=O)NCCOc3ccccc3)O2)O1 (stereo not given in full)	1.4	-0.0843	-0.545	0.119 (inactive)	0.989	0.508	0.672	1.1	1.52	-0.0219	1.36	-0.972	1.16	1.02	-0.129	-0.15	-0.13	-0.0965	0.531	0.947
C[C@@H]1CC[C@H]2C(=O)O[C@@H](COc3ccc(C(C)(C)C)cc3)CN2[C@@H]1c1ccc(Br)cc1	-0.0295	-0.339	-0.0805	-0.36 (inactive)	-0.828	-0.796	-0.291	-0.964	-0.924	0.011	-0.631	-0.0485	-0.403	-0.121	0.578	-0.179	-0.289	0.105	-0.319	0
CCCCC#C[C@@H]1C=C[C@H](Oc2cc(OC)c(OC)c(OC)c2)[C@@H](COC(=O)OCC)O1	0.589	-0.328	-0.619	-0.696 (inactive)	0.306	-0.682	0.0389	-0.203	0.514	0.444	-0.709	-0.548	0.144	-0.659	-0.986	-0.124	-0.276	-0.158	0.0606	0.624
COC(=O)[C@@H]1CC[C@H](C)[C@@H](c2ccc(C)cc2)N1C(=O)c1ccc(C=NOCC[C@@H]2C=C[C@H](OC(C)=O)[C@@H](COC(C)=O)O2)cc1	0.35	-0.33	-0.684	0.566 (inactive)	0.402	0.637	0.49	0.644	0.948	0.323	0.875	-0.852	0.465	-0.0548	-0.141	-0.0778	-0.0553	-0.37	1.41	0.646
COC(=O)[C@H](C)NC(=O)CCC1CC(OC(=O)NCc2cccc3ccccc23)CC2(CCCC(COC(=O)NCC(c3ccccc3)c3ccccc3)O2)O1 (stereo not given in full)	0.208	-0.0014	-0.523	0.026 (inactive)	0.715	1.27	0.702	0.601	0.386	-0.396	1.32	-0.977	0.889	-0.0132	-0.265	-0.0185	-0.273	-0.0157	0.345	0.0226

From PubChem BioAssay
